Measured values from PubChem BioAssay (NCI).
About 83,000 compounds went through this panel and 20% of them were active in at least one assay; those are over-represented in the sample as a whole.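 How to read the values: 0–100, growth inhibition (40 = 60% inhibited); 0, no net growth; -100 to 0, cell death (-40 = 40% of starting cells died; -100 = all dead).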 The source made the active and inactive calls. How the source made its calls: active means growth percent below 10; inactive means the rest.

What was measured:
Assay in all cases: NCI-60 one-dose screen, 48 h (100 = growth as untreated, 0 = no growth, -100 = all killed)
Conditions in all cases: 10 µM unless noted
[1] = tested on: NCI-H23 lung
[2] = tested on: NCI-H226 lung
[3] = tested on: NCI-H322M lung
[4] = tested on: HOP-62 NSCLC
[5] = tested on: NCI-H460 lung
[6] = tested on: HOP-92 NSCLC
[7] = tested on: NCI-H522 lung
[8] = tested on: A549/ATCC NSCLC
[9] = tested on: 786-0 renal
[10] = tested on: COLO 205 colon
[11] = tested on: DU-145 prostate
[12] = tested on: K-562 leukemia
[13] = tested on: MALME-3M melanoma
[14] = tested on: MDA-MB-231 breast
[15] = tested on: RXF 393 renal
[16] = tested on: SF-268 CNS
[17] = tested on: SF-295 CNS
[18] = tested on: SF-539 CNS
[19] = tested on: UACC-257 melanoma
[20] = tested on: M14 melanoma

Measured: growth

Clc1cc(Cl)c(Cl)c(-c2nnc(SCc3ccncc3Br)o2)c1
inactive: [1] 87.7% | [2] 98% | [3] 102% | [4] 82.5% | [5] 95.9% | [6] 84.4% | [7] 83.8% | [8] 153% | [9] 93.7% | [10] 110% | [11] 99.9% | [12] 69.5% | [13] 100% | [14] 93.3% | [15] 128% | [16] 97.8% | [17] 95.2% | [18] 90.9% | [19] 103% | [20] 97.9%

CC(=O)c1c(C)nc2ccccc2c1/C=C/c1ccc(F)cc1
inactive: [1] 81.7% | [2] 77.2% | [3] 96.8% | [4] 92% | [5] 91.5% | [6] 75.6% | [7] 69.2% | [8] 83.8% | [9] 89.4% | [10] 104% | [11] 96.1% | [12] 60.2% | [13] 123% | [14] 93.8% | [15] 92.7% | [16] 90.6% | [17] 84% | [18] 90.4% | [19] 95.2% | [20] 107%

C=C1C(=O)O[C@H]2[C@H]1CC/C(COC(=O)C(=O)c1cn(C)c3ccc(Cl)cc13)=C\CC[C@@]1(C)O[C@@H]21
active: [1] -60.1% | [2] -71.4% | [3] -68.9% | [4] -70.1% | [5] -69.8% | [6] -82.9% | [7] -65.8% | [8] -62.5% | [9] -97.6% | [10] -64.7% | [11] -96% | [12] 3.09% | [13] -65.6% | [14] -68.7% | [15] -97% | [16] -65.1% | [17] -65.4% | [18] -70.9% | [19] -84.1% | [20] -77.3%

Cc1cc(C(=O)Nc2ncc(Cc3cccc(C(F)(F)F)c3)s2)c2ccccc2n1
inactive: [1] 51.6% | [2] 54.4% | [3] 59.3% | [4] 31.8% | [5] 11.3% | [6] 28% | [7] 10.3% | [8] 24.7% | [9] 38% | [10] 19.2% | [11] 57.4% | [13] 26.8% | [14] 56.4% | [15] 31.1% | [16] 37.2% | [17] 15.1% | [18] 21.9% | [19] 43.3%
active: [12] 7.79% | [20] 3.81%

CCOC(=O)Cc1cnc(N/N=C(\C)c2cc3ccccc3o2)s1
inactive: [1] 86.5% | [2] 80.5% | [3] 93.6% | [4] 68% | [5] 94.4% | [6] 86.9% | [7] 42% | [8] 91.5% | [9] 97.3% | [10] 108% | [11] 113% | [12] 98.5% | [13] 91.8% | [14] 91.4% | [15] 107% | [16] 98.8% | [17] 104% | [18] 107% | [19] 98.2% | [20] 98.2%

Clc1ccc2c(NC3CCC(N4CCOCC4)CC3)ccnc2c1 (stereo not given)
inactive: [1] 62.2% | [2] 68.9% | [3] 101% | [4] 66.7% | [5] 81.8% | [6] 48.7% | [7] 80.8% | [8] 74.5% | [9] 70.6% | [10] 81.4% | [11] 90.9% | [12] 48.6% | [13] 89.3% | [14] 81.7% | [15] 90.3% | [16] 108% | [17] 47.1% | [18] 91.4% | [19] 56.6% | [20] 84%

COc1c(B(O)O)cccc1-c1nc2c(F)cc3[nH]ncc3c2c2c1CCCC2
active: [1] -11.1% | [2] 9.55% | [3] 7.84% | [4] 9.83% | [5] 4.81% | [7] 1.23% | [9] 0.342% | [10] -20.2% | [11] 7.77% | [13] -15.1% | [15] -45% | [17] 7.58% | [18] -28.3%
inactive: [6] 14.4% | [8] 12.2% | [12] 11.3% | [14] 12.4% | [16] 12.3% | [19] 20.3% | [20] 11.3%

O=C1/C=C/[C@@H](O)[C@@H]2C[C@@H](O)C[C@H]2/C=C/CCC[C@H](CCc2ccccc2)O1
active: [2] -28.6% | [6] -16.5% | [7] 7.89% | [9] -54.7% | [10] -72.5% | [13] -14.2% | [14] -65.1% | [15] -4.18% | [17] 1.38% | [20] 7.17%
inactive: [1] 13.3% | [3] 35.9% | [4] 30.1% | [5] 15.5% | [8] 16.6% | [11] 14.1% | [12] 17.7% | [16] 16.6% | [18] 26.3% | [19] 25.4%

N#Cc1ccc(O)c(C2=NCC(c3cccc(Oc4ccccc4)c3)O2)c1 (stereo not given)
active: [4] 2.94% | [5] 4.55% | [7] -11.9% | [8] -0.648% | [12] 7.33% | [19] 6.96% | [20] -4.77%
inactive: [1] 41.1% | [2] 45.2% | [3] 41.7% | [6] 36.8% | [9] 26.4% | [10] 14.7% | [11] 39.4% | [13] 37.3% | [14] 24.6% | [15] 61.8% | [16] 23.1% | [17] 30.9% | [18] 23.6%

COc1ccc(-c2ccc(=O)oc2-c2cc(OC)c(OC)c(OC)c2)cc1O
active: [4] -29% | [5] -18% | [7] -11.7% | [9] -6.12% | [11] -53.4% | [12] -25.7% | [15] 3.35% | [16] 5.78% | [17] -21.7% | [18] -19.2% | [20] -32.6%
inactive: [1] 25.9% | [2] 42.7% | [3] 43.5% | [6] 89% | [8] 15.9% | [10] 12.5% | [13] 54.1% | [14] 15.9% | [19] 25.1%

CCN(CC)CC(O)COc1c(Br)c(Br)c(Br)c2c1OC(C)(C)C2 (stereo not given)
active: [13] -30.1% | [17] 1.69%
inactive: [1] 96.1% | [2] 46.4% | [3] 60.7% | [4] 96.8% | [5] 27.7% | [6] 28.1% | [7] 145% | [8] 132% | [9] 51.3% | [10] 67.7% | [11] 117% | [12] 23.9% | [14] 44.7% | [15] 99.4% | [16] 83% | [18] 108% | [19] 140% | [20] 41.3%

Cc1ccc2c(n1)C(=O)C(Br)=C(C1CCCC1)C2=O
inactive: [1] 92.4% | [2] 94.3% | [3] 100% | [4] 84% | [5] 110% | [6] 98.4% | [7] 83.6% | [8] 94.4% | [9] 101% | [10] 52% | [11] 105% | [12] 34.3% | [13] 110% | [14] 85.2% | [15] 89.3% | [16] 96.5% | [17] 103% | [18] 99.7% | [19] 99.3% | [20] 101%

C=C(C)[C@@H]1CC[C@]2(C(=O)N3CCOCC3)CC[C@]3(C)[C@H](CC[C@@H]4[C@@]5(C)C/C(=C/c6ccncc6)C(=O)C(C)(C)[C@@H]5CC[C@]43C)[C@@H]12
inactive: [1] 61.7% | [2] 42.9% | [3] 86.8% | [4] 80.8% | [5] 49.7% | [6] 39.5% | [7] 50.3% | [8] 42.4% | [9] 76.4% | [10] 51.5% | [11] 77.9% | [12] 38.6% | [13] 77.5% | [14] 78.6% | [15] 52.3% | [16] 66.3% | [17] 85.9% | [18] 78.5% | [19] 53.7% | [20] 75%

COC(=O)c1nc(-c2ccccc2)oc1S(=O)(=O)Cc1ccccc1
inactive: [1] 96.8% | [2] 96.1% | [3] 98.1% | [4] 99.2% | [5] 107% | [6] 87.2% | [7] 38.1% | [8] 96.5% | [9] 71.4% | [11] 109% | [14] 85.2% | [15] 96.8% | [16] 93.1% | [17] 103% | [18] 100% | [19] 85.1% | [20] 48%
active: [10] -43% | [12] 2.87% | [13] -78.7%

N#CC1=C(N)Oc2c(sc3c(Br)cccc23)C1c1ccc(Cl)cc1 (stereo not given)
active: [5] 8.2% | [7] -26.8% | [8] 1.31% | [9] 5.59% | [10] -42.2% | [12] 7.37% | [14] 9.21% | [15] -18% | [17] 6.9% | [18] -38.2% | [20] 1.7%
inactive: [1] 17.2% | [2] 39.7% | [3] 36.1% | [4] 14.3% | [6] 35.6% | [11] 20% | [13] 50.4% | [16] 20.2% | [19] 64%

C=CCn1c(SCC(=O)Nc2ccc(C(=O)/C=C/c3ccc(Cl)cc3)cc2)nnc1-c1ccc(Br)cc1
inactive: [1] 83.7% | [2] 80.7% | [3] 91.8% | [4] 104% | [5] 83.1% | [6] 87.2% | [7] 60.3% | [8] 65.4% | [9] 89% | [10] 118% | [11] 75.3% | [12] 61% | [13] 97.6% | [14] 81.2% | [15] 74.8% | [16] 73.6% | [17] 96.8% | [18] 90.3% | [19] 92.3% | [20] 89.7%
